PubChem BioAssay (NCI)
Compounds without any hit were thinned out: in the full panel of roughly 83,000, 20% have a hit.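 Step 1: grow cells in 96-well plates. Step 2: add test compound at a single concentration. Step 3: incubate 48 h. Step 4: record percent growth.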 Values without a mark were called inactive. Activity calls are given as the source filed them. The calls were made as follows: active = growth percent below 10; inactive = the rest.

How the values were obtained:
Test in all cases: NCI-60 one-dose screen, 48 h (100 = growth as untreated, 0 = no growth, -100 = all killed)
Settings in all cases: 10 µM unless noted
DU-145 prostate = test system: DU-145 prostate
K-562 leukemia = test system: K-562 leukemia
MALME-3M melanoma = test system: MALME-3M melanoma
MDA-MB-231 breast = test system: MDA-MB-231 breast
RXF 393 renal = test system: RXF 393 renal
SF-268 CNS = test system: SF-268 CNS
SF-295 CNS = test system: SF-295 CNS
SF-539 CNS = test system: SF-539 CNS
UACC-257 melanoma = test system: UACC-257 melanoma
M14 melanoma = test system: M14 melanoma
HCT-15 colon = test system: HCT-15 colon
HT29 colon = test system: HT29 colon
SNB-75 CNS = test system: SNB-75 CNS
SNB-19 CNS = test system: SNB-19 CNS
U251 CNS = test system: U251 CNS
PC-3 prostate = test system: PC-3 prostate
SK-MEL-5 melanoma = test system: SK-MEL-5 melanoma
UACC-62 melanoma = test system: UACC-62 melanoma
LOX IMVI melanoma = test system: LOX IMVI melanoma
SK-MEL-28 melanoma = test system: SK-MEL-28 melanoma

SMILES	growth (DU-145 prostate)	growth (K-562 leukemia)	growth (MALME-3M melanoma)	growth (MDA-MB-231 breast)	growth (RXF 393 renal)	growth (SF-268 CNS)	growth (SF-295 CNS)	growth (SF-539 CNS)	growth (UACC-257 melanoma)	growth (M14 melanoma)	growth (HCT-15 colon)	growth (HT29 colon)	growth (SNB-75 CNS)	growth (SNB-19 CNS)	growth (U251 CNS)	growth (PC-3 prostate)	growth (SK-MEL-5 melanoma)	growth (UACC-62 melanoma)	growth (LOX IMVI melanoma)	growth (SK-MEL-28 melanoma)
COc1ccc2c(c1)nc(NNC(=O)c1cnccn1)c1cccn12	31.1%	13.9%	46.3%	30.4%	48%	30.4%	13.6%	23.5%	25.7%	8.27% (active)	21.5%	27.2%	70.5%	31.3%	27.3%	39.4%	26.4%	11.5%	9.17% (active)	25.1%
CCCCCCCCCCCCCCCCCCOc1ccccc1CC(=O)OCC[N+](CC)(CC)CC	33.9%	6.67% (active)	-8.97% (active)	-17.3% (active)	-16.9% (active)	23.8%	27.9%	18.5%	48.1%	26.8%	80.9%	13.1%	22.5%	11.4%	14.4%	18.3%	-3.62% (active)	21.4%	-57.6% (active)	31.5%
O=[N+]([O-])c1ccccc1NCSc1ccc(Cl)cc1	102%	93.1%	87.5%	90%	88.9%	84.2%	77.4%	107%	95.8%	102%	89.7%	108%	87.3%	103%	85.8%	56.2%	99.9%	89.2%	52.7%	107%
COc1ccc(C2NC(=O)C(C#N)c3c2sc2c(F)cccc32)c(OC)c1 (stereo not given)	90.5%	23.9%	39.8%	72.7%	9.65% (active)	52.1%	27.7%	8.87% (active)	68.3%	37.8%	36.3%	66.1%	-5.26% (active)	44.2%	39.3%	56.8%	81.8%	42.3%	39.7%	55.1%
COc1cc2cc(Oc3ccc(NC(=O)Nc4cc(C(F)(F)F)cc(C(F)(F)F)c4)cc3)c(C)nc2cc1OCCN1CCOCC1	24.9%	6.68% (active)	28.1%	1.49% (active)	26%	27.8%	7.59% (active)	38.5%	7.28% (active)	17.6%	13.4%	10.9%	36%	23.8%	8.71% (active)	10.5%	-13.1% (active)	45.9%	20.7%	51.2%
N#Cc1c(-c2ccccc2)nc(SCC(=O)Nc2nc(-c3ccc(Cl)cc3)cs2)[nH]c1=O	113%	94.2%	129%	120%	110%	103%	98.2%	100%	97.4%	93.7%	104%	93.3%	84.3%	101%	95.3%	91.6%	97.9%	88.4%	100%	101%
Cc1onc2c(-c3ccccc3)n[nH]c(=O)c12	110%	69.8%	81.5%	100%	122%	121%	97.1%	93.8%	122%	105%	104%	90.4%	83%	90.3%	97.6%	90.5%	105%	95.3%	104%	108%
O=C(O)C(c1ccccc1)N1C(=O)CSC1=S (stereo not given)	107%	103%	107%	108%	108%	94.4%	104%	100%	101%	100%	103%	106%	72.8%	102%	96.4%	101%	102%	97.7%	97.2%	99.5%
CCOC(=O)Cn1c(C)c(/C=N/NC(=O)c2cc3c(ccc4ccccc43)o2)c2ccccc21	11.2%	10.9%	70.8%	38.8%	-11.1% (active)	35.7%	19.3%	-14.1% (active)	41.5%	16.8%	11%	3.63% (active)	2.97% (active)	18%	15.9%	10.5%	7.35% (active)	35.4%	24.9%	45.2%
Cc1nn(-c2ccccc2)c2c1N=c1s/c(=C\c3ccc(C(F)(F)F)cc3)c(=O)n1CN2	117%	93.1%	83.1%	56.2%	49.7%	101%	84%	67.8%	-1.84% (active)	69.4%	70.1%	77.6%	78%	84.4%	73.6%	37.2%	31.1%	59.2%	56.7%	87.2%
CC(=O)CC(c1cccs1)c1c(-c2ccccc2)[nH]c2ccccc12 (stereo not given)	103%	77.2%	104%	86.9%	99.9%	85.6%	80.4%	98.9%	103%	94.5%	80.7%	98.2%	40.7%	96%	93.8%	77.3%	95.3%	77.9%	81.7%	102%
COc1ccc(C(=O)/C=C/c2sc(Cl)nc2Cl)cc1	61.9%	9.56% (active)	32.1%	38.7%	24.6%	31.9%	52.3%	-20.5% (active)	72.8%	6.12% (active)	13.1%	31.9%	50.9%	68.9%	16.5%	52.3%	-39.1% (active)	58.8%	-49.9% (active)	53.2%
CC(=O)OC[C@H]1OC(Sc2sc(C(=O)c3ccc(Cl)cc3)c(N)c2-c2nc3ccccc3s2)[C@H](OC(C)=O)[C@@H](OC(C)=O)[C@@H]1OC(C)=O (stereo not given in full)	70.7%	87.7%	69.4%	56.2%	112%	77.3%	95.1%	58.6%	96.6%	89.6%	82.3%	81%	50.1%	92.8%	88.6%	83.4%	85.2%	97.9%	68.8%	94.2%
COc1ccc(N)c(N)c1	111%	97.8%	91.7%	105%	105%	117%	99.1%	97.4%	114%	101%	101%	104%	85.7%	96.7%	107%	99.4%	105%	93.6%	99.3%	111%
COc1ccc(/C=C/c2c(C(=O)/C=C/c3ccc(C(F)(F)F)cc3)c(C)nc3ccccc23)cc1	-81% (active)	8.15% (active)	-46.7% (active)	-20.2% (active)	-83.9% (active)	14.6%	-49.3% (active)	-76.2% (active)	-38% (active)	-15% (active)	-20.2% (active)	7.38% (active)	25.6%	-43.1% (active)	-69% (active)	-23.4% (active)	-79.9% (active)	-29% (active)	-91.2% (active)	-50.7% (active)
